Bioassay records deposited in PubChem BioAssay by National Center for Advancing Translational Sciences (NCATS).
NPR1 antag = Natriuretic polypeptide receptor (hNpr1) antagonism - Primary qHTS. Atrial natriuretic peptide receptor 1 (Homo sapiens), P16066. HEK293 hNpr1 GloSensor cGMP, ANP-stimulated luminescence. Potency, µM (doses to about 46.3 µM), most hits filed as inhibitors. 76,000 compounds, 1.6% hits. AID 1347048, 2019; calls by dose curve; also: nearly all actives have a fitted effect of over 60% in size
Target sequence (P16066 whole entry, looked up): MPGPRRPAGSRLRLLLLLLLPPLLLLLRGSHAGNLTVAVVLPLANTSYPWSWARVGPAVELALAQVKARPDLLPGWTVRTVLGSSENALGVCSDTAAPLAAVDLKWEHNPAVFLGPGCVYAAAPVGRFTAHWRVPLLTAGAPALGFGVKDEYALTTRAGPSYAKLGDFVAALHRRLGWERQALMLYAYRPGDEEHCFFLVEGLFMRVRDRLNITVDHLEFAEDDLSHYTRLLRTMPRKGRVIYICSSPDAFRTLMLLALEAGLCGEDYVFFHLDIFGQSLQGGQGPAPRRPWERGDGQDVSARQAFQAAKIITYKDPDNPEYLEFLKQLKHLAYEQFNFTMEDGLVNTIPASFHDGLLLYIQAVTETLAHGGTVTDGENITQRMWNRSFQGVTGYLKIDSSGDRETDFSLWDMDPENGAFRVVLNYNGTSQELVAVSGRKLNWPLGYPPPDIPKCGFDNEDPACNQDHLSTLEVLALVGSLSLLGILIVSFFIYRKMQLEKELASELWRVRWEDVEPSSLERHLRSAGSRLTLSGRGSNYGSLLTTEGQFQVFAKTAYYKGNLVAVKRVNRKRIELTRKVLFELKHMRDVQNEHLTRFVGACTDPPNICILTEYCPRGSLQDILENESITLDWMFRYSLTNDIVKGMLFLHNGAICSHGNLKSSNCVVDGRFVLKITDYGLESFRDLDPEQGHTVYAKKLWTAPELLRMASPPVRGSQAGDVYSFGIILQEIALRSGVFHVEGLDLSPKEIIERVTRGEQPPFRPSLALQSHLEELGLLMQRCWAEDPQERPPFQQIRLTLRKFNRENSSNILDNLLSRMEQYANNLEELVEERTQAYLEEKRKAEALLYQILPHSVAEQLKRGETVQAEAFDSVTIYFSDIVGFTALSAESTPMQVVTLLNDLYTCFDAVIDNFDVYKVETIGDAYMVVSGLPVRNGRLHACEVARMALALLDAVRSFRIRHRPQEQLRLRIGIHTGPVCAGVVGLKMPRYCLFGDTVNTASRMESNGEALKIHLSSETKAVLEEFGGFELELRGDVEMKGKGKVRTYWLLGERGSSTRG
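HEK293 cells stably expressing human Npr1 and cGMP GloSensor pGS-40F, loaded 2 h with 2% GloSensor reagent, given compound 30 min at room temperature. Luminescence read before and 20 min after 0.1 nM hNppA.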
Luciferase inh = Firefly luciferase inhibition profiling of diverse chemical library using quantitative high-throughput screening; Luciferin 4-monooxygenase (Photinus pyralis), P08659; purified P. pyralis luciferase, luminescence, biochemical; Potency, µM (top dose mostly 115 µM), actives largely listed as inhibitors; 76,000 compounds, 2.5% hits; also: nearly all actives have a fitted effect of over 65% in size
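Purified 10nM P. pyralis luciferase with 10uM D-luciferin and 10uM ATP in 50mM Tris acetate pH 7.5, 10mM Mg acetate, 0.01% Tween-20, 0.05% BSA. qHTS titration; luminescence read by CCD imager.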
HEK cytotox = Cytotoxic Profiling in HEK 293 Cell Line of Diverse Libraries Using Quantitative High-Throughput Screening; HEK 293 viability, ATP luminescence (CellTiter-Glo), 48-72 h; Potency, µM (highest dose often 115 µM), actives largely listed as inhibitors; 94,000 compounds, 6.6% hits; AID 1345083, 2018; also: nearly all actives have a fitted effect of over 60% in size
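HEK 293 cells at 250 cells/well were exposed to compounds by pintool transfer for 48 or 72 hr at 37 degree Celsius, 5% CO2. Viability was read as ATP-coupled luminescence with CellTiter-Glo after 10 min at room temperature.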
NIH3T3 tox = Cytotoxic Profiling in NIH 3T3 Cell Line of Diverse Libraries Using Quantitative High-Throughput Screening. 94,000 compounds, 4.3% hits. NIH 3T3 viability, CellTiter-Glo ATP luminescence, 48-72 h. Potency, µM (top dose mostly 96.7 µM), hits mostly inhibitors; also: nearly all actives have a fitted effect of over 55% in size
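Cells were seeded at 400 per well, treated with pin-transferred compound, and kept 48 or 72 hr at 37 °C before CellTiter-Glo addition and luminescence imaging of cellular ATP.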
A number is an active result; i = inactive; ? = inconclusive; nt = no result shown. This is a sample that favours compounds with a hit; in the whole collection about 11% have one here. Unless noted, calls follow the shape of the dose curve; as a rule, active = well fitted curve in the direction sought with a large enough effect; inconclusive = small, poorly fitted or top-dose-only effect, or another doubt; inactive = no such curve, though single readings can be large; an effect the other way counts as inactive or inconclusive.

SMILES	NPR1 antag	Luciferase inh	HEK cytotox	NIH3T3 tox
O=C(c1cccc2ncccc12)N1CCC2(CC1)Nc1ccccc1NC2=O	i	i	?	i
Cc1cc(C)cc(-c2ccc(CN3CCCC(NC(=O)Nc4ccccc4)C3)cc2)c1 (stereo not given)	nt	nt	?	10µM
Cc1ccc(NC(=O)N2CCC3(CCNC(=O)CC3)CC2)cc1F	i	i	i	?
C#CCNC(=O)c1cc(-c2ccccc2OC)c2nncn2n1	nt	nt	i	i
O=C(c1ccc2nnc(-c3ccc(Cl)cc3)n2c1)N1CCN(Cc2ccccc2)CC1	nt	nt	25.1µM	28.2µM
O=[S+]([O-])(NC1CCN(Cc2cccc(-c3ccc(F)c(F)c3)c2)CC1)c1cccs1	nt	nt	35µM	?
CCc1ccc(NC(=O)c2cc(-c3ccc[nH]3)n[nH]2)cc1	i	3.2µM	?	i
CC(=O)NCCNC(=O)C[C@@H]1CCNC[C@@H]1Cc1cc(-c2ccccc2)on1	i	i	i	i
CC1(C)[C@H](Cc2cc(-c3ccc(F)cc3)on2)C[C@@H]1NC1CCC1	i	i	39.8µM	35.5µM
COC1CCN(c2cc(-c3ccsc3)nc3c(C)noc23)CC1	i	i	79µM	?
COCC(=O)Nc1ccc(-c2noc([C@@H]3CCCN3CC(C)(C)C)n2)cn1	i	i	100µM	?
O=C(NCc1cccs1)c1ccc2nnc(Cc3ccc(Cl)cc3)n2c1	nt	nt	44.7µM	?
CN1c2cc(C(=O)Nc3ccc(Cl)cc3)ccc2C(=O)N2CCCCC21 (stereo not given)	i	?	?	?
CCO[C@H]1CN(Cc2ccccc2OCCn2ccnc2)C[C@@H]1O	i	i	i	i
O=C(c1ccccc1Cl)N1CCC(C(=O)N2CCCC2c2nc3ccncc3[nH]2)CC1 (stereo not given)	nt	nt	i	i
CN(Cc1cccnc1)C1CCCc2ccccc21 (stereo not given)	i	i	56.2µM	?
COc1cccc(NC(=O)c2ccc3c(c2)NC(C)(COc2ccc4[nH]ccc4c2)CO3)c1 (stereo not given)	i	i	25µM	13µM
COCCNc1ncc(-c2ccc(NC(C)=O)cc2)c2c1OCC2	i	i	?	?
CC(C)CN(Cc1ccncc1)C1CN(C(=O)c2ccco2)C1	nt	nt	i	?
Cc1nn(-c2ccc(C(C)(C)C)cc2)c(C)c1[C@@H]1C=C[C@@H](NC(=O)CCC(=O)O)C1	i	20µM	?	i
COCCN1C(=O)CCc2cc(NC(=O)c3ccc(OC(F)(F)F)cc3)ccc21	i	?	?	?
CC1=C[C@@H](CNC(=O)c2ccncc2)[C@H](C(C)C)C[C@H]1CC(=O)N1CCCC1	i	?	i	i
CC(C)NC(=O)N1CCCC(c2noc(COc3ccccc3F)n2)C1 (stereo not given)	i	i	i	i
CC1(COc2cccnc2)COc2ccc(C(=O)NCCc3ccccc3)cc2N1 (stereo not given)	8.9µM	?	?	?
CC(=O)NC[C@@H]1C=C(C)[C@H](Cc2nc3ccc(F)cc3[nH]2)C[C@H]1C(C)C	i	i	45µM	79µM
SMILES	NPR1 antag	Luciferase inh	HEK cytotox	NIH3T3 tox
COc1cc(C)c2c(c1C)C[C@H]([C@H](C)C(=O)NC1CCCC1)CC2	?	i	40µM	?
Cc1noc(C)c1-c1cc2c(cc(C)n2CCN(C)C)c(-c2ccsc2)n1	i	i	i	?
COCCNC(=O)c1ccc2oc(-c3ccc(OC)nc3)nc2c1	nt	nt	?	i
Cc1ccc(-c2noc(-c3nc(-c4ccccn4)no3)n2)cc1	i	17.8µM	i	i
COc1cccc(C(=O)NC2CCN(c3cc(C(F)(F)F)nc(C)n3)CC2)c1OC	?	i	?	?
COCCNC(=O)[C@@H](C)C1CC[C@@]2(C)Cc3sc(NC(=O)CN(C)C)nc3[C@@H](C)[C@@H]2[C@H]1O (stereo not given in full)	i	20µM	i	i
O=C(c1cc(C(F)(F)F)[nH]n1)N1CC[C@@H](c2ccc(F)cc2)[C@H](O)C1	i	i	?	i
COc1ccccc1-c1ccc2c(n1)CN(Cc1csc(C)n1)C(=O)CO2	i	i	i	45µM
CN(C)CC(=O)N1Cc2ccccc2CC2(CCCN(CC3CCNC3)C2)C1 (stereo not given)	nt	nt	i	i
CCNc1nccc(N2CCC(CC(=O)N3CCN(c4ccccc4F)CC3)CC2)n1	i	i	?	18µM
COc1ccccc1Nc1ncc2c(n1)CN(C(=O)c1cccc(C#N)c1)CCN2	?	i	79µM	i
O=C(CCCc1ccccc1)N1CC(CO)C2(CCNCC2)C1 (stereo not given)	nt	nt	i	i
CN(C(=O)Cc1cccc(Cl)c1)C1CCCc2ccccc21 (stereo not given)	i	i	100µM	?
COc1ccc(CN2CCNc3cnc(Oc4ccccc4)cc3C2)cc1O	i	i	63.1µM	?
O=C(NC1CC1)c1ccc(-c2ccc(N3CCCCC3)nc2)cc1	i	i	i	i
O=C(C1CCN([S+](=O)([O-])c2cccc(C(F)(F)F)c2)CC1)N1CCC(N2CCOCC2=O)CC1	nt	nt	?	i
Cc1ccccc1C(=O)N(C)Cc1ccc(-c2ccccc2)cc1	?	i	?	50µM
O=C(O)C1CN(C(=O)c2csc(-c3cccs3)n2)CCO1 (stereo not given)	i	i	i	i
Cn1ncc2c(C(=O)NCC3CC3)cc(-c3ccsc3)nc21	nt	nt	?	89.1µM
Cc1noc(C)c1CCNC(=O)CN1C(=O)C(Oc2ccc(F)cc2)C12CCCCC2 (stereo not given)	nt	nt	?	i
C[C@@H]1C(=O)O[C@H]2[C@H]1CC[C@@]1(C)Cc3sc(Nc4ccc(C(=O)O)cc4)nc3[C@@H](C)[C@H]21	13µM	1µM	i	i
CC1=C[C@@H](CNCc2cccnc2)[C@H](C(C)C)C[C@H]1Cc1nnc(-c2ccccc2)o1	i	i	79µM	?
O=C(c1nc2ncccn2n1)N1CCCn2cc(-c3ccccc3)nc21	i	i	?	i
CN(CCCNC(=O)C1(CCO)CC12CCOCC2)C1CCCCC1 (stereo not given)	nt	nt	i	i
COc1cc(NC(=O)Cn2c(-c3ccc(F)cc3)nc(C)c(CCO)c2=O)cc(OC)c1	i	i	?	i
SMILES	NPR1 antag	Luciferase inh	HEK cytotox	NIH3T3 tox
Cc1ccc(S(=O)(=O)N[C@H]2CC(C)(C)[C@@H]3C[C@@](C)(O)CC[C@]23CCC(=O)NCCc2c[nH]c3ccccc23)cc1	i	i	?	79.4µM
CC(C)CCNC(=O)C1CCN(C(=O)c2ncn3c2COC(c2ccc(F)cc2)C3)CC1 (stereo not given)	i	?	i	i
O=C(NCc1ccccn1)c1ccc2nnc(Cc3ccc(Cl)cc3)n2c1	nt	nt	i	i
COc1ccc(-c2cc(C[C@H]3CNCC[C@H]3CC(=O)NCc3cccnc3)no2)cc1	i	i	i	i
Cc1cccc(CC(=O)N2CCC(n3cc(-c4nc(-c5ccccc5)no4)nn3)CC2)c1	i	i	i	i
COc1cccc(-c2ccc(CN3CC4CCC(C3)N4c3ccc(C(F)(F)F)cc3)cc2)c1	i	i	i	i
CCC(c1cccs1)N1C(=O)[C@H]2CN(S(=O)(=O)c3cc(F)cc(F)c3)C[C@H]2C1=O (stereo not given in full)	i	i	?	i
O=C(NCC(F)(F)F)c1cn2cc(-c3ccccc3)sc2n1	nt	nt	?	89µM
